# According to PubChem BioAssay AID1508600 (Functional Genomics Laboratory (NCATS/FGL), 2020):
# About 3,700 (7%) of roughly 53,000 sequences were called active. This excerpt belongs to a sample that is enriched for actives. Values without a mark were called inactive.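 Rule for the calls: active = gene knockdowns whose robust z-score for IL-1 alpha signal is at least 2 or at most -2, so actives lie on both sides; inactive = the rest.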
# Experiment: Components of the Cytosolic LPS Sensing Pathway: Gene Identification via Genome-wide siRNA Screen;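 note: robust z of the log signal after scaling to non-targeting control siRNA wells of the plate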
# Conditions: RAW264.7 macrophages, IL-1a HTRF, actives lie on both sides, screened at 100 nM (by protocol), cells primed 5 h with Pam3CSK4 first
# Summary of the method: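 Three distinct siRNAs per gene were tested singly at 100 nM in RAW264.7 macrophages. Following Pam3CSK4 priming and 24 hour LipidA transfection, IL-1a secretion was read by HTRF.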
row,Sequence,z-score
1,GCACCAAGUCGUAUAAACATT against Sh3glb1,-0.391
2,GGUCUAAGUCUGAAUGGCCTT against Agrp,0.539
3,GCUGGACACGGAAGGUAUATT against Igsf8,-0.595
4,GCAUUUGGGCAACGAGAUGTT against Nr5a1,-1.3
5,GCGUUUGGGCCGGAAGAAATT against Smo,0.57
6,GCUAACUGAGCUGCCGGAATT against Lrrn3,0.264
7,GGAUCGAACUGCCAUUGCUTT against A930104D05Rik,-0.201
8,GGGUAGGGCAGUCUACUUATT against F2r,-0.407
9,CCGUGUCAUUUGGAGAGCUTT against Ndufaf5,-0.248
10,GCUAACUUACCCAAAGAAATT against Tnfaip3,1.41
11,CCAAAUGACUUUGGUCCUATT against Vax2,0.576
12,GGAGGAUCUUUCAAAGAGATT against Egfl8,0.763
13,GCUGAAAUCCAGGAUAGAGTT against Zw10,-2.03 (active)
14,GGAAUGGAGUUUGGUUUUGTT against Extl1,2.67 (active)
15,GGUACCAACGUGUAUGGCATT against Gpaa1,0.182
16,GGGCAAUCUGAGCAAUUGUTT against Wnt7b,-0.213
17,GCCAAAUCUACUGUUAUUUTT against Fam174a,1.06
18,GCCUGGAAUGCAGAAUCGATT against Vwa2,-0.0276
19,GGGAUCCUUAUUUCAUACUTT against Olfr868,1.16
20,GGCUAACUCCUUAAAACCUTT against Aldh18a1,-0.372
21,GGCUACUCGGCCCUCUGUUTT against 4930404N11Rik,-1.67
22,GGAAAUCCUCAGACAAAUGTT against Pdc,0.93

row,Sequence,z-score
1,GGGUUAUGGCUGGAAUCUGTT against Slc12a9,-1.52
2,GGGCUCCUGGUUUAGUAAUTT against Zfp59,1.04
3,GCGAAACUUCCAGAUCUAGTT against Cnot11,2.14 (active)
4,GGGCCUAUCUGAAAGUUUATT against Nrm,-0.262
5,GCCAUCACAAUUCUAAUCCTT against Vmn2r123,-1.54
6,GGAUUUUUGACUGUGAUUCTT against Pak1ip1,-1.57
7,GGUUAUCUUGAAUAAAGCUTT against Zfp346,-0.303
8,GCACAGGACUGAUGCUAAGTT against Wdr91,2.92 (active)
9,GGAUGCACUGAGGAACUCATT against Atg101,-0.573
10,GCCAUCGAUACCACAACACTT against Slfn8,-1.61
11,GGAAAGAAUGAGGAUGUGGTT against Pitx2,-2.07 (active)
12,GCAUCACUUACAGAUAGACTT against Olfr305,-1.21
13,GCAUGAGUAUUCCAAGGAGTT against Arhgef7,-2.36 (active)
14,CGUGGUUGAACUUUGUCCGTT against C1qtnf12,-0.569
15,GGAGUAUUACGUCUGAUAUTT against Nrxn1,2.39 (active)
16,CGAAACUCCCAUUGUUAAUTT against Zfp521,1.29
17,CCGACAUCCUUGAUACGUUTT against Vps35l,-2.12 (active)
18,GGAAGGACAAUCAGUUCCUTT against Thsd7b,0.999
19,GCUAAAAAUAAACAGUCGGTT against Pus10,-0.642
20,CCAACACUAUUACUGUAAATT against Arg2,0.159
21,CCUCCUAUUUGCUUCAUUUTT against Cytip,-1.32
22,CCAUGCUUCCCUUCAACAUTT against Adcy2,2.64 (active)

row,Sequence,z-score
1,GGUUAUUACGUAGUUGGUATT against Cd46,0.683
2,CCAAGCCAAGCAAUCUUGATT against Chat,-0.247
3,GCGAGGAAAGAGCACUGUATT against Fam107a,-0.103
4,GGCCUCUUUUGGUAUUCCATT against Zfp42,0.946
5,GGUGCCCACUAACUUAGAATT against Tbx21,2.3 (active)
6,GGCAGCUGCUGACUUGAUGTT against Gng2,0.133
7,CCAGAAGUGAUCGCCUCUUTT against Zfp300,1.16
8,GGCAGCUUAGCUGUUCGUCTT against Socs4,-0.664
9,GGGCAUAGAUUAGUCUUUATT against Ing2,1.01
10,GGUAUCUUGAGAAGCCAAUTT against Stat3,-0.536
11,GCAUGUAGCCUGGCCUUCUTT against Zfp458,-0.591
12,CCAUCAUUUAUGAAGACCCTT against Dcaf7,-1.44
13,GGAGAACUUCCUAUACUAUTT against Apobec2,0.448
14,GGGAGAAAAUUGGCUUAGATT against Dclre1b,0.424
15,CCAGUUCAGAGAUUAUCUUTT against Olfr826,-2.13 (active)
16,GGGUUGCCACAUGUUAUAUTT against Smad2,-0.0821
17,CCUGCUCUAGAGAAGAAGUTT against Naxe,0.879
18,GGCCGUGUGCAUCUUUGUGTT against Gpr20,1.43
19,GGACCAAUGUUUUCUUCCUTT against Gngt2,0.773
20,GGAGAACAGUCUUGAGAAATT against Crisp3,-0.712
21,GCGAGAGAUGAAAUGGGUGTT against Tbc1d10c,1.07
22,GCUGAAUACCCUUUUAGUUTT against Atp2c1,0.317

row,Sequence,z-score
1,GGAGUGUUUUGCAGUUUUATT against Dcstamp,4.39 (active)
2,GGAUAUCGAGGAGAUGAUCTT against Aoc3,-2.17 (active)
3,CCUGCACAACUGGAAACCUTT against Nectin2,-2.16 (active)
4,GGAGAUCUUAGCAAAGUAUTT against Degs1,2.41 (active)
5,GGUCGGUUGCUUUAGUGAATT against Magee2,1.42
6,GCCAGAAAUACCUGUCGGATT against Cdc37,-0.229
7,GAGAGAGGGAAUUUGCUCCTT against Pcdhb8,2.6 (active)
8,GGAGGCCAAGCAGAAAGAGTT against Kars,0.184
9,GGAAUAAUCCCAGAAUCAGTT against Stard6,0.0758
10,GGAGCUUCAUCUUUCAAGATT against Uqcrc2,-0.0657
11,GCAGUAGAUCCUGAUUUUGTT against Cdh12,-0.382
12,CCCACCACUAUUUAUAUGATT against Dlg2,-0.17
13,GGUGAGACUAUAAAGAUAATT against Piwil4,0.841
14,GCUGUAACCAACAUACCUCTT against Inka1,-0.91
15,GGGCUUAUUCUGUUAAUAGTT against Mttp,-0.215
16,GGCUUUUAGCUACCUUGUGTT against AW209491,-0.704
17,GGCUACAAAUCCAACUAUCTT against Ppp1r32,0.181
18,GGAGAAGUCCAUACGGAUCTT against Gpr18,0.184
19,GGAGGGAAUAGAGAAUCGGTT against A930024E05Rik,3.7 (active)
20,GGCUCAGUCCCAUCAGCAUTT against Gdf7,0.524
21,GGAGACUGACAAGAAAAUUTT against Gm16367,-0.967
22,GCUGAUUAGCCAUGUAAUUTT against Cebpg,-0.481

row,Sequence,z-score
1,GGAGGAGCUUAGCCCUUUUTT against Bad,2.28 (active)
2,GGAGAAAUUCAAAAGGAAUTT against Ms4a6d,-0.764
3,GGUUAUGCAUUACUCUCUUTT against Prkdc,0.0207
4,GCUCCGGAAAGUAAGCAGATT against Tnfrsf26,0.259
5,CCGAUUUGGGUCAAUUUUATT against Usf3,-0.047
6,GCUCCUCCAGAUACAUGCUTT against Tbrg1,-0.741
7,GCCUUUCAUGGAUUAACCUTT against Gsdmc,-2.03 (active)
8,GAGCAUCUGUGUAGAAGUGTT against Thrsp,0.786
9,GCAUAGUUGGAACCGUAUUTT against Tdpoz3,2.25 (active)
10,AGGACUAGGGAUCCUAAUUTT against Ubl5,-0.74
11,GCAUGUUACUAGGAUAACUTT against Mup20,2.27 (active)
12,GCUCGUACAUCUAUGGCUATT against Psmb6,-0.633
13,GGAACUGACAGCUAUGAACTT against Atp6v1d,-0.845
14,GGAUCUGGUGACAAACGUATT against Cabyr,2.04 (active)
15,GGAGAAAUUCGACUGAAAATT against Pcdhb13,3.47 (active)
16,GCUCGCUAAAGUGAUUAAATT against Gm5533,0.867
17,GGUCUUGGAGGAUCCCAAUTT against Tex13a,-1.55
18,GCUCUAACGUAUGAUGCCATT against Nde1,0.206
19,GCUUGUAUUGCUUGUCUUUTT against Olfr172,1.89
20,GGAACUCACGCACAUAUUUTT against Net1,-0.483
